VDR inh: vitamin D3 receptor (human) inhibition | VDR-SRC2-3 peptide fluorescence polarization, 2 h | 0.93% of 400,000 active | Potency, µM, inactives show max response, negative = inhibition, actives largely listed as inhibitors | AID 504847 | P11473; further: potency means the concentration at half of the fitted maximal effect
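Reagent solutions, kept cold and dark, are dispensed first; compounds are then pinned in at 23 nl, plates briefly spun, and incubated 2 h at ambient temperature. Inhibition of VDR–SRC2-3 peptide binding is read by fluorescence polarization.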
G9a block: G9a (human) methyltransferase inhibition. Q96KQ7. Potency, µM (top dose mostly 102 µM), for inactives: top-dose activity, negative = inhibition, most hits filed as inhibitors. G9a H3K9 monomethylation, AlphaScreen, 2 h. 8.8% of 350,000 active; further: potency means the concentration at half of the fitted maximal effect; nearly all actives have a fitted effect of over 75% in size
Target sequence (Q96KQ7 913-1193 limits assumed): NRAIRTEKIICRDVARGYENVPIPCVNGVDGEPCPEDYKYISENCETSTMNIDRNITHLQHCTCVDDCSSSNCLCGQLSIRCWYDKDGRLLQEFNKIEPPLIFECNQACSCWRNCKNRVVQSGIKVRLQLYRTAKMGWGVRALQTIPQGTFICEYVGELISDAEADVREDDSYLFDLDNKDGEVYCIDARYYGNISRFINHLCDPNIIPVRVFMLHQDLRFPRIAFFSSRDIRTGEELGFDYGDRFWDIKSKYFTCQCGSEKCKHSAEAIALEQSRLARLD
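Signal arises when biotinylated H3K9 peptide, once monomethylated, bridges streptavidin donor and antibody-captured acceptor beads. Enzyme at 20 nM was preincubated 15 min with test compounds; peptide 500 nM and SAM 20 uM then reacted for 2 h.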
MmCpn inh: M. maripaludis TRiC chaperonin inhibition | purified Mm-Cpn ATPase, ADP Transcreener TR-FRET | Potency, µM (titrated, usually from 76.9 µM), for the others: at the top dose activity, negative = inhibition, most hits filed as inhibitors | 0.031% of 330,000 active | AID 504842; further: potency means the concentration at half of the fitted maximal effect; nearly all actives have a fitted effect of over 80% in size
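Purified archaeal Mm-CPN (25nM final) preincubated 10 min at 37degC with compound, then 10uM ATP for 30 min at 37degC; ADP measured by HTRF Transcreener TR-FRET; buffer 30 mM TRIS pH 7.4, 100mM KCl, 5mM MgCl2, 1mM DTT.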
CCT chaperon mod: changes cytosolic chaperonin activity; purified chaperonin ATPase assay, HTRF ADP detection, 30 min; activity change, % (test concentration not listed), hits read low; 0.3% of 360,000 active; in the data active means activity change below about -30%
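First, chaperonin was dispensed at 40 nM or 20 nM final depending on batch activity. Next, compounds were pinned at 76 uM and ATP added at 10 uM. After 30 min at 37 °C, ADP detection reagents ran 30 min at ambient temperature.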
PLK1 PBD inh: inhibitors of human PLK1 polo-box domain binding; P53350; Plk1 PBD binding of FITC phosphopeptide, fluorescence polarization; Potency, µM, for inactives: max response, negative = inhibition, actives largely listed as inhibitors; 2.8% of 360,000 active; AID 720504; further: potency means the concentration at half of the fitted maximal effect; series mostly up to about 57 µM; nearly all actives have a fitted effect of over 65% in size
Sfp inh: blocks B. subtilis Sfp PPTase activity. Biochemical Sfp PPTase activity, qHTS. Potency, µM, without a hit: largest response in the series, negative = inhibition, hits mostly inhibitors. 3.5% of 310,000 active. AID 1490;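 further: the enzyme is Sfp with the accession as filed and its product quenches rhodamine fluorescence; potency means the concentration at half of the fitted maximal effect; 0% = enzyme reaction without inhibitor and -100% = no enzyme wells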
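Sfp 15 nM + cpd, 15 min RT; start w/ rhodamine-CoA 5 uM, BHQ-2-YbbR 12.5 uM (final); 50 mM Hepes pH 7.6, 10 mM MgCl2, 0.01% NP-40, 0.01% BSA; read 525/598 nm at 0 and 30 min.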
Active calls of the source: *; [ ] = dose if it differs, or a comment. The list is not random: actives were taken first. Their share in the collection is about 10%. Unless noted, the call rests on the fitted dose curve; in most records, active means well fitted curve in the direction sought with a large enough effect; inconclusive means small, poorly fitted or top-dose-only effect, or another doubt; inactive means no such curve, though single readings can be large; an effect the other way counts as inactive or inconclusive. Unless noted, on the % scale 0 is the no-effect control and ±100 the full control effect.

Results for Cc1cc(C)c2nc(N(CCN(C)C)C(=O)c3ccc4ccccc4c3)sc2c1 ?
VDR inh: 3.2%; G9a block: 39.8µM*; MmCpn inh: 0.8%; CCT chaperon mod: -1.3; PLK1 PBD inh: -9.3%; Sfp inh: 56.2µM*

What do the screens show for `COc1ccc(NC(=O)CN(Cc2ccccc2)S(=O)(=O)c2ccc(C)cc2)cc1Cl`?
VDR inh: -2.7%; G9a block: -28.6%[59 µM]

Results for CCc1nc2oc3ccccc3c(=O)c2c(=O)n1-c1ccc(C)cc1 ?
VDR inh: 19.8%; G9a block: 50.1µM*; MmCpn inh: -2.7%; CCT chaperon mod: -0.9; PLK1 PBD inh: -27.0%; Sfp inh: 17.3%

Results for CC1C(=O)N2CCCc3cc(NS(=O)(=O)c4ccc([N+](=O)[O-])cc4)cc1c32 (stereo unspecified) ?
VDR inh: -1.9%; G9a block: inconclusive; MmCpn inh: -2.1%; CCT chaperon mod: -4.0; PLK1 PBD inh: -14.3%

Results for S=c1[nH]ncn1/N=C/c1cccs1 ?
VDR inh: -7.9%; G9a block: 7.94µM*; MmCpn inh: 3.1%; CCT chaperon mod: -0.1; PLK1 PBD inh: -27.1%; Sfp inh: -24.2%

Results for COc1cccc(CNC(=O)CCCCCn2c(=S)[nH]c3ccc(N4CCOCC4)cc3c2=O)c1 ?
G9a block: inconclusive; MmCpn inh: -2.7%; Sfp inh: 79.4µM*

Results for COc1cccc(N=Nc2ccc3ccccc3c2O)c1 ?
VDR inh: -19.4%; MmCpn inh: 0.6%; CCT chaperon mod: 0.7; PLK1 PBD inh: -2.7%; Sfp inh: -0.1%

How did CCOC(=O)N1CCC(NC(=O)c2cnn(-c3cccc(F)c3)c2-n2cccc2)CC1 do in these assays?
VDR inh: -2.5%; G9a block: -1.8%[59 µM]

What do the screens show for `Cc1ccc(S(=O)(=O)CCC(=O)Nc2cc(Cl)ccc2-n2cncn2)cc1`?
VDR inh: -10.3%; G9a block: 56.2µM*; MmCpn inh: 0.7%; CCT chaperon mod: -1.5; PLK1 PBD inh: -23.8%

What do the screens show for `CCn1c(CNC(=O)c2ccc(OC)cc2)nnc1SCC(=O)c1ccccc1`?
VDR inh: inconclusive; G9a block: 59.7%[59 µM]; MmCpn inh: -1.0%; CCT chaperon mod: -44.5*; PLK1 PBD inh: -11.3%; Sfp inh: inconclusive

What do the screens show for `Cc1cc(C)c2c(=O)cc(C(=O)Nc3ccccc3C(F)(F)F)oc2c1`?
VDR inh: -2.0%; G9a block: -0.1%[59 µM]

How did COC(=O)C1=C[C@@H](C(=O)OC)C2C3=C(C(=O)[C@]2(C)NC(=O)c2ccccc2)[C@H](C)n2c(=O)n(C)c(=O)n2[C@@H]3C1 (stereo partly specified) do in these assays?
VDR inh: -20.1%; Sfp inh: 11.1%

What do the screens show for `COc1ccccc1NC(=O)C1(C)Cc2ccccc2C(=O)O1` (stereo unspecified)?
VDR inh: -3.4%; G9a block: 50.1µM*; MmCpn inh: -0.7%; CCT chaperon mod: -0.2; PLK1 PBD inh: -19.0%; Sfp inh: 15.8%

How did COc1ccccc1C(c1nnnn1C(C)(C)C)N1CCCCCC1 (stereo unspecified) do in these assays?
VDR inh: inconclusive; G9a block: 25.1µM*; MmCpn inh: -2.4%; CCT chaperon mod: 0.4; PLK1 PBD inh: -23.4%; Sfp inh: -4.7%

Results for COc1ccc(CCNC(=O)CC(Cc2ccc(C)cc2)C(=O)O)cc1OC (stereo unspecified) ?
VDR inh: -29.7%; G9a block: -5.9%; MmCpn inh: 2.3%; CCT chaperon mod: 0.0; PLK1 PBD inh: 23.8µM*; Sfp inh: 13.1%

Results for Cc1ccc(CNC(=O)c2sc3nc(-c4ccc(F)cc4)ccc3c2N)cc1 ?
VDR inh: -10.5%; G9a block: inconclusive

Results for COc1ccc(NC(=O)Nc2c(SC)nsc2SC)cc1 ?
VDR inh: 6.7%; G9a block: 39.8µM*; MmCpn inh: -1.0%; CCT chaperon mod: 1.5; PLK1 PBD inh: inconclusive; Sfp inh: 8.0%

Screening results as filed in PubChem.
